# USP1 inh: Inhibitors of USP1/UAF1: Primary Screen; Ubiquitin carboxyl-terminal hydrolase 1 (Homo sapiens), O94782; recombinant USP1/UAF1, Ub-Rhodamine cleavage fluorescence; Potency, µM (series often up to 57.1 µM), usual class: inhibitors; hit rate 0.23% among 390,000; AID 743255, 2014; active means well fitted inhibition curve with a large enough effect; inconclusive means small, poorly fitted or top-dose-only effect; inactive means no such curve, though single readings can be large or run the other way; further: nearly all actives have a fitted effect of over 60% in size
# Target sequence (O94782 whole entry, looked up): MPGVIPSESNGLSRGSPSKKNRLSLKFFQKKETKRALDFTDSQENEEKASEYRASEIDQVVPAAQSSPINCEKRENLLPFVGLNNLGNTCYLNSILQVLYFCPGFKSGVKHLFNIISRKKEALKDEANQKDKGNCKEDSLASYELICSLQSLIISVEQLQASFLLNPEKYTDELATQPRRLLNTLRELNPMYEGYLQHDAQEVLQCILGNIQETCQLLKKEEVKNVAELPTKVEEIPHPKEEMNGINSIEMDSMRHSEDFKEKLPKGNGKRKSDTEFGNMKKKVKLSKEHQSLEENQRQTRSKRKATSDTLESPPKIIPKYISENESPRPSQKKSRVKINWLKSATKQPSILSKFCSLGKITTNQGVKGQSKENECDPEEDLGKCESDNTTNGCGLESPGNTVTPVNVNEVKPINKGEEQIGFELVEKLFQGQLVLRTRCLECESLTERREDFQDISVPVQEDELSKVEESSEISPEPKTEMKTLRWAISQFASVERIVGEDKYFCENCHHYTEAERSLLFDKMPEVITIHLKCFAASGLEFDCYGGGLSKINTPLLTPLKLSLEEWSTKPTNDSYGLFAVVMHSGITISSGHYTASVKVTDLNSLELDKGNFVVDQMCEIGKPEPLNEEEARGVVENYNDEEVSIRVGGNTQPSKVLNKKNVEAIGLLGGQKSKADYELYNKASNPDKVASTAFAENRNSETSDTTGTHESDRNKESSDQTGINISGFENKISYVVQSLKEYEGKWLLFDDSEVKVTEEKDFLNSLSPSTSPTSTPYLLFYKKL
#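 Step one: compound is pinned into 1nM USP1/UAF1 in HEPES pH 7.8 buffer with TCEP. Step two: 15 min room-temperature incubation. Step three: Ub-Rho (150nM final) starts cleavage, tracked by fluorescence over six one-minute reads.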
# KCNH2 WT inh: qHTS for Inhibitors of KCHN2 3.1: Wildtype qHTS; Voltage-gated inwardly rectifying potassium channel KCNH2 (Homo sapiens), Q12809; hit rate 0.37% among 340,000; AID 720551, 2013; activity change, % at 1.84 µM; U2OS, BacMam KCNH2, thallium flux FluxOr; hits give low values;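 active means maximum activity change below -70%; inconclusive means maximum activity change between -70% and -50%; inactive means maximum activity change above -50%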
#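 U2OS cells transduced with wild-type KCNH2 virus are loaded with FluxOr dye for 45 min, and thallium flux is measured in kinetic reads before and after stimulation buffer. Rate constants are normalized to DMSO controls.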
# FBPA coupling cs: qHTS Assay for Inhibitors of Fructose-1,6-bisphosphate Aldolase from Giardia Lamblia: Coupling assay counterscreen. hit rate 0.67% among 290,000. coupling enzyme system counterscreen, AmpLite Red fluorescence. AID 2472, 2010. activity change, negative = inhibition, % at 58.2 µM, hits read low; in the data active means activity change below about -30%
#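 Counterscreen lacking aldolase: glyceraldehyde-3-phosphate coupling-enzyme reagent preincubated 10 min at RT with compound (at 57.5 uM final), then substrate/coupling system with AmpLite Red added; fluorescence read at 525/598 nm after 20 min RT.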
# Giardia kill: Small Molecules that selectively kill Giardia lamblia: qHTS; Giardia lamblia trophozoite viability; activity change, % at 7.66 µM, hits read low; hit rate 0.15% among 340,000; in the data active means activity change below about -80%; inconclusive means between about -30% and that limit;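 further: parasites exposed to compound for two days anaerobically before the ATP read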
#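 Luminescent ATP signal served as the viability read-out, measured 15-30 min after adding ATP detection reagent to trophozoites that had been incubated with compounds for 48 hrs at 37 deg C anaerobically at 100 cells/well.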
# KCNH2 3.1 inh: qHTS for Inhibitors of KCHN2 3.1: Mutant qHTS; U2OS KCNH2 3.1, thallium flux FluxOr; hits give low values; Potassium voltage-gated channel subfamily H member 2, brain isoform KCNH2 3.1 (human); activity change, % (tested at about 1.8 µM); hit rate 0.95% among 340,000; AID 720553, 2013;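 active means maximum activity change below -70%; inconclusive means maximum activity change from -70% to -50%; inactive means maximum activity change above -50%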;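 further: thallium influx rate constant from kinetic fluorescence after stimulation buffer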
#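 U2OS cells transduced with KCNH2 3.1 mutant virus (1.77 x 10^8 /mL, 4 h), plated overnight at 37 C, loaded 45 min with FluxOr dye plus Red40 quencher. Thallium flux rate constant from kinetic reads after stimulation buffer, normalised to controls.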
# A number is an active result; 0 = inactive; ? = inconclusive; - = not tested or not shown; ! = not active in a repeat. This is a sample that favours compounds with a hit; in the whole collection about 1.7% have one here.
SMILES,USP1 inh,KCNH2 WT inh,FBPA coupling cs,Giardia kill,KCNH2 3.1 inh
Cc1nn(-c2ccccc2)c(N)c1C1(O)C(=O)N(C(C)C)c2ccccc21 (configuration not stated),0,0,0,0,0
Oc1ccccc1C1C=C(c2ccc3c(c2)OCO3)NC(c2cccc(Br)c2)N1 (configuration not stated),-,-,-,0,-
CN(C(=S)Nc1ccccc1)c1ccccc1,0,0,0,0,0
O=C(OCc1nnc(-c2ccc(Cl)cc2)o1)c1ccncc1,0,0,0,0,0
COc1ccc(C(=O)N(Cc2ccco2)Cc2cccs2)c(OC)c1,-,-,-,0,-
Oc1cccc(/C=N/Nc2cc(N3CCCC3)nc(N3CCCC3)n2)c1,?,0,-32,0,?
O=c1oc2ccccc2c2oc3cc(O)c(O)cc3c12,0,0,0,0,0
O=C(Nc1ccc(Cl)cc1N1CCOCC1)C1CCCCC1,0,0,0,0,0
O=C(NC1CCCc2ccccc21)C1CCN(c2nnc(-n3cccc3)s2)CC1 (configuration not stated),0,0,0,0,-79.1
COC(=O)COc1ccc2c(-c3ccc(OC)cc3)cc(=O)oc2c1,0,?,0,0,-79
O=c1c(-c2ccc3c(c2)OCCO3)coc2cc(O)cc(O)c12,0,0,0,0,0
Cc1oc(-c2ccc(Cl)cc2)nc1CN1CCC(C(=O)NCc2ccco2)CC1,0,0,0,0,-71.0
CC(=O)CCc1ccc(OCCCCN2CCC(Cc3ccccc3)CC2)cc1,0,0,0,0,-94
Oc1ccc(/C=N/Nc2cc(N3CCOCC3)nc(N3CCOCC3)n2)cc1,0,0,-,0,0
Cn1c(C(=O)NCc2ccc(F)cc2)cc2cc(S(=O)(=O)N3CCCCC3)ccc21,0,-,-,-,-
CC(=O)NC1N=C(C)N(c2ccccc2)C1=O (configuration not stated),0,0,-77.8,0,0
Cc1ccc2nc(N(CCCN(C)C)C(=O)CN3C(=O)c4ccccc4C3=O)sc2c1,0,0,0,0,-87
COC(=O)c1cc(C)nc2c1c(=O)nc(SCc1ccccc1Cl)n2C1CC1,0,-,-,-,-
Cc1ccc(C)c(S(=O)(=O)N2CCCN(C)CC2)c1,0,0,0,0,-90
Cc1ccc(S(=O)(=O)Nc2ccc(NC(=O)c3cccs3)cc2)cc1,0,0,0,0,0
O=C(NCCCn1ccnc1)c1cc(-c2ccc(Cl)cc2)nc2ccccc12,0,-79,0,0,-82
O=C(CN1CCN(Cc2ccc3c(c2)OCO3)CC1)Nc1ccc(F)cc1,0,0,0,0,-84
COc1cc(NC(=O)c2ccc([N+](=O)[O-])o2)ccc1NC(=O)c1ccco1,0,0,0,-96,0
CCCCn1nnnc1SCC(=O)NC1CCCCC1,0,-123,0,0,0
Cc1ccc2nc(CSc3nc(C)ccc3C#N)[nH]c2c1,0,0,0,-88.3,0
SMILES,USP1 inh,KCNH2 WT inh,FBPA coupling cs,Giardia kill,KCNH2 3.1 inh
O=C(Nc1ccc(N2CCN(C(=O)c3ccc(Cl)cc3)CC2)cc1)c1cc2ccccc2o1,0,-117,0,0,-111
O=c1c(O)c(-c2cc(O)c(O)c(O)c2)oc2cc(O)ccc12,-,-,0,-,-
CCCN(C)C[C@@H]1Oc2ncc(Br)cc2C(=O)N([C@@H](C)CO)C[C@H]1C,?,0,-,-,0
Cc1ccsc1/C=N/NC(=O)Cc1ccc(Cl)cc1,0,0,0,0,0
O=C(Nc1ccc(-c2nc3ncccc3o2)cc1)c1ccc([N+](=O)[O-])o1,0,0,0,-93.7,0
OCCC1CN(Cc2cccn2-c2ccccn2)CCN1C1CCCC1 (configuration not stated),0,0,0,0,0
C=CCOc1c(Br)cc(CNc2ccc(NC(=O)C(C)C)c(OC)c2)cc1OCC,0,0,-49.7,0,0
Cc1cc(/C=C(/C#N)c2nc3ccccc3[nH]2)c(C)n1-c1cccc([N+](=O)[O-])c1,0,-115.6,0,?,-133.7
COc1ccccc1N1C(=O)N(C(C)=O)C2C1Nc1ccccc1N2C (configuration not stated),?,0,-40,0,0
CCOC(=O)C1=C(Cc2ccc(C)cc2)C(=O)c2ccccc2C1=O,-,-,-47,-,-
Cc1ccc(-n2ncc(C(=O)N3CCN(C4CCCCC4)CC3)c2C2CCN(C(=O)OC(C)(C)C)CC2)cc1C,0,-,-,-,-
CCCCOc1ccc(C(=O)NCc2cn3cccc(C)c3n2)cc1,0,-,-,-,-
Cc1ccc(CNC(=O)c2ccc3c(c2)nc2n3CCCC2)cc1,0,-,-,-,-
CN(C(=O)c1cccc(NC(=O)Cc2cccc(NC(=O)C3CCN(C(=O)C4CCCCC4)CC3)c2)c1)C1CC1,0,0,-,0,0
CN(C)S(=O)(=O)c1cccc(NC(=O)CN2C(=O)NC(Cc3ccccc3)C2=O)c1 (configuration not stated),0,0,-,0,0
Cc1c(C(=O)N/N=C/c2ccc(-c3ccccc3[N+](=O)[O-])o2)sc(N)c1C#N,0,0,-33,0,0
CC(=O)NS(=O)(=O)c1ccc(NC(=O)c2ccc(NC(=O)c3cccs3)cc2)cc1,0,-228,-,0,-163
CC(C)(C)c1ccc(OCc2ccc(C(=O)N/N=C/c3ccc([N+](=O)[O-])cc3)o2)cc1,0,0,0,0,-80
COc1ccc(-c2nc3cnc(N(C)C)nc3n(C3CC3)c2=O)cc1,-,-,0,-,-
COc1ccc2[nH]c(=O)c(CNc3ccccc3)cc2c1,0,0,-34.7,0,0
COC(=O)c1ccc(OC)c(CN2CCCN(Cc3ccc(F)cc3)S2(=O)=O)c1,0,0,-31,0,0
Cc1ccc(Sc2cc(C(=O)NCCN(C)C)c3ccccc3n2)cc1,0,0,0,0,-96
CCN(CC)C(=O)Cn1c(SCCOc2ccc(Cl)cc2)nc2ccccc21,0,-,-,-,-
Cc1ccc(NC(=O)CN(C)C(=O)COc2ccc(Br)cc2)cc1,0,0,-,-,0
COc1cccc(C(=O)N2CCN(Cc3ccccn3)CC2)c1OC,0,0,-55.4,0,0
SMILES,USP1 inh,KCNH2 WT inh,FBPA coupling cs,Giardia kill,KCNH2 3.1 inh
CC1OC(CC(=O)O)CC2=C1C(=O)c1c(O)cccc1C2=O (configuration not stated),11µM,0,-,0,0
O=C(Nc1ccccc1N1CCN(C(=O)c2ccc(Cl)cc2)CC1)c1cc2ccccc2o1,0,0,0,0,?
COCCCNc1nc2c(S(=O)(=O)c3ccc(C)c(C)c3)nnn2c2ccc(Cl)cc12,0,-,-,-,-
COc1ccc2cc1Oc1ccc(cc1)CC1c3cc(c(OC)cc3CCN1C)Oc1c(OC)c(OC)c(OC)c3c1C(C2)N(C)CC3 (configuration not stated),-,-,0,-,-
O=C(/C=C/c1ccccc1)N1CCN(C(=O)c2ccco2)CC1,0,0,0,0,-96
Cc1ccc(C(=O)CC(=O)c2ccc(C(C)(C)C)cc2)cc1,0,0,0,0,-102.3

# From PubChem BioAssay
